# Source: PubChem BioAssay
# Compounds with a hit are over-represented: about 2.9% of the library has one in this group of screens.
# 12-LOX inh: Primary qHTS assay for inhibitors of human arachidonate 12S-lipoxygenase (ALOX12): Round 2 | Polyunsaturated fatty acid lipoxygenase ALOX12 (Homo sapiens), P18054 | purified 12hLO, xylenol orange hydroperoxide absorbance | Potency, µM (top dose mostly 108 µM), actives largely listed as inhibitors | 1.1% of 580,000 active | AID 1671190, 2021
#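 Purified human 12hLO (150 nM final) in 25 mM Hepes, 0.01% Triton X-100, pH 7.0 was preincubated 15 min at room temperature with compound. Then 40 uM arachidonic acid was added, 30 min. Hydroperoxide was read by Fe-XO absorbance ratio 573/405 nm.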
# Pol kappa inh: qHTS for Inhibitors of Polymerase Kappa. Potency, µM (highest dose often 107 µM), most hits filed as inhibitors. purified Pol kappa, fluorescent DNA synthesis assay, 10 min. DNA polymerase kappa (Homo sapiens), Q9UBT6. 0.53% of 400,000 active
#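 Kinetic fluorescence screen: compound preincubated 15 min RT with 10 nM enzyme; 50 nM substrate (final) initiates; reads at 0/10 min.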
# PI5P4Ka inh: qHTS for Inhibitors of phosphatidylinositol 5-phosphate 4-kinase (PI5P4K); PI5P4Kalpha enzyme, ADP-Glo luminescence, 60 min; hits give low values; max response, %; 1.2% of 330,000 active; AID 652105, 2013; Phosphatidylinositol 5-phosphate 4-kinase type-2 alpha (Homo sapiens), P48426; active means max response of -50% or lower; inconclusive means between -30% and -50%; inactive means -30% or higher; further: value at the top dose of about 77 µM
#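 Luminescence from ADP-Glo served as readout of PI5P4Kalpha activity in a qHTS format. Reaction: enzyme, substrate, compound, ATP at 5 microM final, 60 min at RT.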
# Pol eta inh: qHTS for Inhibitors of Polymerase Eta; DNA polymerase eta (Homo sapiens), Q9Y253; recombinant Pol eta, fluorescent DNA replication assay; Potency, µM (series often up to 114 µM), usual class: inhibitors; 1.2% of 390,000 active; AID 588591, 2011
# Target sequence (Q9Y253 whole entry, looked up): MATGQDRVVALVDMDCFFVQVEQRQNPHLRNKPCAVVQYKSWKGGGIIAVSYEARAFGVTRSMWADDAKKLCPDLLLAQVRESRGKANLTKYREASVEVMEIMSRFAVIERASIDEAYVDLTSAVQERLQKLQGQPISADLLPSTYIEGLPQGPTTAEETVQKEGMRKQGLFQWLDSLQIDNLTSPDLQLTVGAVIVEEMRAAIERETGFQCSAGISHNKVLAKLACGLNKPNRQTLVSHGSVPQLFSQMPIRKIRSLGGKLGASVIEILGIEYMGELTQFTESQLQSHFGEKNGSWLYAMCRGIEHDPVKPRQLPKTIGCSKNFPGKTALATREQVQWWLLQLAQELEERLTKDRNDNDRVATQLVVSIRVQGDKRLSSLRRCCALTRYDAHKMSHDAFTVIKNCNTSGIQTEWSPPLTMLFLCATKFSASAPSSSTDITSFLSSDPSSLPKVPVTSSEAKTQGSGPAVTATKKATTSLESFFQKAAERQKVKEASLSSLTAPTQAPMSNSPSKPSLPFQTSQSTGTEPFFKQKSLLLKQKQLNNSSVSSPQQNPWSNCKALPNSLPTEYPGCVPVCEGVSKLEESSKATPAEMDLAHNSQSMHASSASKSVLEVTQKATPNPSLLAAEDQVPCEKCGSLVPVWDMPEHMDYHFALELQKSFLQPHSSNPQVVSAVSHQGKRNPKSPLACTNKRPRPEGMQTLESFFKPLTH
#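 Fluorescent replication assay: 50 nM final substrate added after a 15 min room-temperature compound preincubation with 10 nM enzyme. Signal taken at 0 min and again at 10 min.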
# Pol iota inh: qHTS for Inhibitors of Polymerase Iota | 1% of 390,000 active | AID 588590, 2011 | Pol iota fluorescent replication assay, 10 min | Potency, µM (series often up to 115 µM), actives largely listed as inhibitors
#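 Pol iota at 10 nM preincubated 15 min with compounds at room temperature; reaction started with fluorescent substrate, 50 nM final. Fluorescence read kinetically at 0 and 10 min; buffer-only wells as negative control.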
# Pol beta inh: qHTS Assay for Inhibitors of DNA Polymerase Beta; P06746; Pol beta primer extension/strand displacement, fluorescence kinetic; Potency, µM (highest dose often 114 µM), actives largely listed as inhibitors; 1.3% of 340,000 active; AID 485314, 2010
#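 Human Pol beta at 10 nM; strand-displacement substrate 50 nM final. Compound exposure 15 min at room temperature before start, reaction 10 min at room temperature.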
# Hits are given with their value; . = inactive; ? = inconclusive; / = no result shown; ! = not confirmed by another sample. Unless noted, the call rests on the fitted dose curve; in most records, active means well fitted inhibition curve with a large enough effect; inconclusive means small, poorly fitted or top-dose-only effect, or another doubt; inactive means no such curve, though single readings can be large or run the other way.
SMILES,12-LOX inh,Pol kappa inh,PI5P4Ka inh,Pol eta inh,Pol iota inh,Pol beta inh
O=C(/C=C/c1ccccc1)C1=C(O)C(=O)N(CCO)C1c1cccc([N+](=O)[O-])c1 (centres undefined),22µM,.,.,.,.,.
N#C/C(=C\c1ccc(O)c(Br)c1)C(=O)NCc1ccccc1,?,.,.,.,.,.
O=S(=O)(Nc1cc2nc3ccccc3nc2n1Cc1ccccc1)c1ccc(Cl)cc1,44.7µM,.,.,79.4µM,10µM,?
CC(OC(=O)c1sc2ccccc2c1Cl)C(=O)N1CCNC1=O (centres undefined),.,/,/,/,/,/
CSc1ccc(-c2noc(Cn3cnc4c(oc5ccccc54)c3=O)n2)cc1,.,/,/,/,/,/
CCOc1cc2c(C#N)c(N3CCOCC3)nc(N)c2c(N)n1,.,.,.,.,.,.
Cc1ccc2nc(-c3ccc(N=Nc4cc(S(=O)(=O)O)c5ccccc5c4O)cc3)sc2c1S(=O)(=O)O,/,20µM,/,/,25µM,/
O=C(Cc1ccc2c(c1)CCC2)Nc1ccccc1Cc1ccccc1,.,/,/,/,/,/
CCOc1ccc(NC(=O)c2ccc(C#Cc3ccccc3)cc2)cc1,.,/,/,/,/,/
CN(C)c1cc(CNC(=O)c2ccc3c(c2)CCC(=O)N3)ccn1,.,/,/,/,/,/
COC(=O)c1ccccc1-c1ccc(/C=C(\C#N)c2nc3ccccc3[nH]2)o1,.,/,/,/,/,/
COc1cc(/C=C2\SC(=S)N(NC(=O)c3ccccc3OC)C2=O)ccc1O,.,.,.,?,50µM,18µM
O=C(N/N=C/c1ccc(N2CCOCC2)cc1)c1ccc(NS(=O)(=O)c2cccs2)cc1,.,.,.,.,.,.
COc1cccc(NC(=O)C2CCN(c3nc4ccccc4nc3OC)CC2)c1,.,/,/,/,/,/
Cc1cc(=O)oc2cc(NC(=O)CCCOc3ccccc3)ccc12,.,/,/,/,/,/
COC(=O)c1ccc(C2/C(=C(\O)c3ccc4c(c3)OCCO4)C(=O)C(=O)N2c2nnc(C)s2)cc1 (centres undefined),?,.,.,.,.,.
O=C(Nc1nnc(C2CC2)s1)C1Cc2ccccc2CN1S(=O)(=O)c1cccs1 (centres undefined),.,?,-60.0,7.08µM,.,11.2µM
O=C(Nc1nc(-c2ccc(Cl)cc2)cs1)NC1CCCCC1,50µM,.,.,.,.,.
CC(C)NC(=O)NCCn1c(-c2ccccc2)nc2ccccc21,.,/,/,/,/,/
COc1cccc(C2C(C(=O)c3ccc(C)o3)=C(O)C(=O)N2c2cc(C)on2)c1 (centres undefined),50µM,.,.,.,.,.
Cc1c(CC(=O)O)c(=O)oc2cc(OCc3ccc(C(C)(C)C)cc3)ccc12,.,/,/,/,/,/
CC(NC(=O)CC12CC3CC(CC(C3)C1)C2)C1CC2CCC1C2 (centres undefined),.,/,/,/,/,/
CCc1nnsc1C(=O)N(C)CCOc1cc(C)cc(C)c1,.,/,/,/,/,/
O=C(O)c1cccc(N2C(=O)c3ccc(Oc4ccc(Cl)cc4)cc3C2=O)c1,.,.,.,.,.,89µM
c1nc(C23CC4CC(CC(C4)C2)C3)cs1,.,/,/,/,/,/
SMILES,12-LOX inh,Pol kappa inh,PI5P4Ka inh,Pol eta inh,Pol iota inh,Pol beta inh
CCCCCCCCCCC[N+](C)(C)CC/C=C1/c2ccccc2Sc2ccc(Cl)cc21,/,.,.,.,.,?
N#Cc1ccnc(-c2nnc3ccc(NCc4cnccn4)nn23)c1,.,/,/,/,/,/
Clc1ccc(N/N=C/c2cccc(Cl)c2Cl)cc1Cl,1µM,/,/,/,/,/
N#Cc1c(-c2ccccc2)[nH]c(=S)[nH]c1=O,?,.,-62,.,.,.
CCN1CCN(Cc2ccc(NC(=O)c3ccc(C)c(NC(=O)C(=O)c4c[nH]c5ccccc45)c3)cc2C(F)(F)F)CC1,?,.,-77!,.,?,.
CC1=CC(=O)C(Sc2ccc(C)cc2)=CC1=O,1.1µM,/,-71,.,/,/
Cc1cccc(-n2ccc(=O)c(C(=O)Nc3ccc(S(=O)(=O)Nc4nccs4)cc3)n2)c1,.,.,?,?,.,89µM
O=c1cc(CN2CCN(c3ccccc3)CC2)c2cc(Cl)c(O)cc2o1,.,/,/,/,/,/
O=[N+]([O-])c1cccc(-c2nc(NCc3ccccc3)c3ccccc3n2)c1,.,.,.,.,.,?
COc1ccc([N+](=O)[O-])cc1NS(=O)(=O)c1ccc(C)cc1,.,.,.,.,.,.
CN1CCN(CCCNC(=O)C(=O)Nc2ccc3[nH]ccc3c2)CC1,.,/,/,/,/,/
COCC(C)N1C(=O)Cc2c1nc(N)c1c(N)nc(N3CCN(c4ccccc4F)CC3)c(C#N)c21 (centres undefined),.,.,.,.,18µM,.
COc1ccc(/C=C2/C(=O)N(c3nc4ccccc4s3)N=C2CSc2ccc(Cl)cc2)cc1,5.01µM,.,-71.7,?,.,?
O=C(NCCc1ccc(F)cc1)c1ccccn1,.,/,/,/,/,/
CN1C(C(=O)NCc2ccc(F)cc2)=C(c2ccccc2)c2cc(Cl)ccc2S1(=O)=O,.,/,/,/,/,/
C#Cc1ccc([C@@H]2C=C(C(=O)OCC=C)O[C@H](OCCCCO)C2)cc1,?,?,?,?,?,17.8µM
COc1cccc(C(=O)NC(=S)Nc2ccc(N3CCCC3)cc2)c1,?,.,.,.,.,.
CCc1c(C)sc(NC(=O)C(F)(F)C(F)(F)C(F)(F)C(F)(F)F)c1C#N,10µM,/,/,/,/,/
CN1CCc2nc(SCc3ccc(Cl)cc3)c(C#N)c(-c3cccs3)c2C1,20µM,.,/,.,.,/
Cc1cc(C)cc(NC(=O)CCc2nc3sc4c(c3c(=O)[nH]2)CCCC4)c1,?,?,?,20µM,45µM,/
O=c1[nH]c(/C=C\c2cccc(Cl)c2)nc(O)c1[N+](=O)[O-],?,.,?,?,?,.
COc1ccc(C(=O)O)c(OCc2ccc(C#N)cc2)c1,.,/,/,/,/,/
CCOC(=O)CSC1=C(C#N)C(=O)NC(c2ccc(OC)cc2)S1 (centres undefined),?,.,-63.2,.,?,.
CCOc1ccc(C(=O)N2CCCN(S(C)(=O)=O)c3ccccc32)cc1OCC,.,/,/,/,/,/
O=C(OCCc1ccccc1)c1cc(O)c(O)c(O)c1,2.8µM,45µM,.,.,?,/
SMILES,12-LOX inh,Pol kappa inh,PI5P4Ka inh,Pol eta inh,Pol iota inh,Pol beta inh
Cc1c(Cl)cccc1NC(C)C(=O)Nc1ccc(Cl)cn1 (centres undefined),.,/,/,/,/,/
N#Cc1cccc(-c2ccnc(N[C@H]3CO[C@H]4[C@@H]3OC[C@H]4OC(=O)Nc3cccc4ccccc34)n2)c1,.,/,/,/,/,/
COc1cc(N=Nc2ccc(Br)cc2)cc(C=O)c1O,3.2µM,/,?,?,/,/
C#CCOCCOCCOCCNc1nc(N2CCN(C(=O)CCCCCCCCCCNC(=O)[C@H](CCCCN)n3cc(CCO)nn3)CC2)nc(N2CCN(C(=O)CCCCCCCCCCNC(=O)[C@H](CCCCN)n3cc(CCO)nn3)CC2)n1,/,.,-66.9,?,.,/
O=C(O)/C=C/c1cc(Cl)ccc1OCc1ccccc1,.,/,/,/,/,/
Cc1nc2cc(NC(=O)NCCC3=CCCCC3)ccc2o1,.,.,/,.,89.1µM,.
CC(=O)Nc1ccc(NC2=C/C(=N/S(=O)(=O)c3cccs3)c3ccccc3C2=O)cc1,.,.,.,?,14µM,?
